HT1080 IDH1KD tx = HT-1080 IDH1 knockdown cell toxicity (counter line) | HT-1080 IDH1 knockdown viability, ATP luminescence, 48 h | 360,000 tested, 2% active | Potency, µM (series often up to 46.1 µM), for the others: at the top dose activity, negative = toxicity, usual class: cytotoxic;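 note: 0% = DMSO wells and -100% = cell-free medium wells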
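Using the IDH1-knockdown HT-1080 line run in the same batch and compound series as the NT line, viability after 48 h at 37 °C was determined by CellTiter-Glo luminescence and expressed as % activity.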
KB-V1 MDR tox = kills drug-selected multidrug resistant KB-V1 cells; KB-V1 MDR cells viability, CellTiter-Glo, 72 h; Potency, µM (top dose mostly 46.1 µM), most hits filed as cytotoxic; 400,000 tested, 3.4% active; note: % is set by controls: 0 for no effect and ±100 for the full control effect; nearly all actives have a fitted effect of over 60% in size
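qHTS viability screen in drug-selected KB-V1 MDR cells: 72 h compound treatment at 37 degrees C, ATP luminescence end point.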
MCF10A rereplic = inducers of DNA re-replication in MCF 10A breast cells; MCF 10A DNA re-replication, Hoechst nuclear intensity, 48 h; Potency, µM (doses to about 46.1 µM), inactives show top-dose activity, positive = re-replication, actives largely listed as activators; 350,000 tested, 2.9% active; AID 624296; note: % of control where 0% means no effect; nearly all actives have a fitted effect of over 50% in size
HT1080-NT tox = kills 2HG-producing HT-1080-NT fibrosarcoma cells. HT-1080-NT fibrosarcoma viability, CellTiter-Glo ATP luminescence, 48 h. Potency, µM (titrated, usually from 46.1 µM), for the others: at the top dose activity, negative = less viability, hits mostly cytotoxic. 360,000 tested, 1.6% active. AID 686970;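 note: NT is the 2HG producing partner of a matched IDH1 knockdown line; 0% = DMSO-treated cells and -100% = media-only wells without cells; nearly all actives have a fitted effect of over 55% in size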
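HT-1080-NT fibrosarcoma cells (2HG-overproducing), 750 cells/well in RPMI with 5% FBS, dosed after 2 h and incubated 48 h at 37C. CellTiter-Glo luminescence normalized to DMSO and no-cell wells; concentration-response curves fitted and classed.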
KB-3-1 tox = kills parental KB-3-1 adenocarcinoma cells | KB-3-1 viability, CellTiter-Glo ATP luminescence, 72 h | Potency, µM (titrated, usually from 46.1 µM), most hits filed as cytotoxic | 400,000 tested, 1.4% active; note: % is set by controls: 0 for no effect and ±100 for the full control effect; nearly all actives have a fitted effect of over 60% in size
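Cytotoxicity measured as CellTiter-Glo luminescence after 72 h at 37 C. Compound titrations were pinned onto drug-naive KB-3-1 parental adenocarcinoma cells grown in DMEM with 10% FBS, and normalized data fitted to concentration-response curves.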
SW480 rerep = induces DNA re-replication in SW480 colon adenocarcinoma cells. SW480 DNA re-replication, Hoechst DNA content imaging, 48 h. Potency, µM (highest dose often 46.1 µM), inactives show at the top dose re-replication activation, hits mostly activators. 340,000 tested, 1.8% active. AID 624297; note: % of control where 0% means no effect; nearly all actives have a fitted effect of over 55% in size
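Cells (250 per well) received 23 nL compound or DMSO by pin tool and were kept 48 hr at 37 C, 5% CO2. Nuclei were then stained with Hoechst for 40 min and scanned for DNA content.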
* hit, by the source's call; i = inactive; ? = inconclusive; · = no result given; [ ] = dose if it differs, or a comment. Hits are enriched below; roughly 8% of the tested compounds scored in any of these assays. Calls come from the whole dose curve; as a rule, active = well fitted curve in the direction sought with a large enough effect; inconclusive = small, poorly fitted or top-dose-only effect, or another doubt; inactive = no such curve, though single readings can be large; an effect the other way counts as inactive or inconclusive. Potency is the fitted concentration of half-maximal effect.

SMILES | HT1080 IDH1KD tx | KB-V1 MDR tox | MCF10A rereplic | HT1080-NT tox | KB-3-1 tox | SW480 rerep
COc1ccc(C(=O)c2cc([N+](=O)[O-])ccc2N2CCN(C)CC2)cc1 | 5.17µM* | 6.51µM* | 8.2µM* | 2.59µM* | 2.91µM* | ?
CCc1cc(=O)[nH]c(-n2[nH]c(-c3ccccc3)cc2=O)n1 | 0.2% | ? | 2.9% | 14.6% | i | -87.3%
C#CCNC(=O)C1=C[C@@H](c2csc3ccccc23)C[C@@H](OCc2ccc(CO)cc2)O1 | -4.7% | i | 18.6% | -0.8% | i | ?
CN(C)/C=C/C(=O)c1ccc2noc(-c3ccccc3)c2c1 | -13.8% | ? | 20.6µM* | ? | i | 24.8%
CCc1cccc(C)c1NC(=S)NCc1ccc2c(c1)cc(C)n2C | -2.4% | i | 14.6µM* | -3.5% | ? | 14.6µM*
CN1CCc2nc3sc(C(=O)C45CC6CC(CC(C6)C4)C5)c(N)c3cc2C1 | -0.6% | i | 9.2µM* | -2.6% | i | 20.6µM*
CC(C)=NNc1ncnc2nc[nH]c12 | ? | 7.31µM* | -1.7% | -26.8% | ? | 1.7%
COc1ccc(CNC(=O)C(c2ccc(C)cc2)N(Cc2cccs2)C(=O)c2ccc3c(c2)OCCO3)cc1 (stereo not given) | 12.6µM* | 4.61µM* | ? | ? | i | ?
Cc1ccc(C(=O)Nc2cc(-c3nc4ncccc4o3)ccc2C)c(C)c1 | · | i | · | · | i | ·
Cc1[nH]n(-c2ccccc2)c(=O)c1C(=O)c1ccc([N+](=O)[O-])cc1 | -10.8% | ? | 15.5% | -13.8% | i | -28.0%
COc1ccc(C(=O)N2CCN(S(=O)(=O)c3ccc(C)cc3)CC2)cc1S(=O)(=O)N1CCOCC1 | 14.5% | i | -2.2% | 1.0% | i | ?
COc1ccc(OC)c(NC2=NC3(CCCC3)N=C(N)N2)c1 | -27.8% | i | 13.8% | -17.8% | ? | 1.3%
Cc1ccccc1-c1noc(CCC(=O)Nc2cccc(C)c2C)n1 | · | ? | · | · | i | ·
N/C(Cc1ccc([N+](=O)[O-])cc1)=N\OC(=O)c1ccccc1Br | 15.3% | i | -0.2% | 15.1% | i | 0.0%
Cc1cccc(N(C)C(=O)C2CCN(S(=O)(=O)c3cccc4nonc34)CC2)c1 | · | i | · | · | i | ·
Cc1cccc(-n2nnc(C(=O)NCc3ccc4c(c3)OCO4)c2N)c1 | 3.5% | ? | 22.7% | 2.8% | i | -1.6%
O=C(COc1ccc(Cl)cc1Cl)NCc1ccco1 | 4.7% | i | 4.5% | 10.6% | i | -1.5%
Cc1ccc(N2CCN(C(=O)NCc3noc4ccc(C)cc34)CC2)c(C)c1 | · | i | · | · | i | ·
O=C(NCC1CCCO1)c1ccc(CS(=O)(=O)c2ccc(Cl)cc2)o1 (stereo not given) | 4.5% | 23.1µM* | 23.7% | 15.7% | i | -5.7%
COC(=O)c1cn(NC(=O)C2CCC(C)CC2)c(=O)c2ccccc12 (stereo not given) | -6.7% | i | 1.5% | -16.3% | i | -2.8%
Cc1ccc(S(=O)(=O)N(C)CCCC(=O)Nc2ccc(C)cc2C)cc1 | 3.6% | 20.6µM* | 2.4% | -1.6% | i | ?
CCc1ccc(NC(=S)/N=C(\N)Nc2nc(C)c3cc(CC)ccc3n2)cc1 | 10.3µM* | ? | ? | ? | ? | 4.61µM*
Cc1ccc(S(=O)(=O)Nc2ccnc3ccccc23)cc1 | -7.0% | i | 8.2% | -12.0% | i | -5.5%
CCOc1ccc(C(=O)Nc2ccc(NC(=O)c3ccco3)c(Cl)c2)cc1Br | ? | i | 5.8µM* | ? | i | -13.8%
CC(C)(C)CN1CCN(Cc2c[nH]c3ccccc23)CC1CCO (stereo not given) | -6.0% | i | 6.51µM* | 1.6% | i | -0.3%
SMILES | HT1080 IDH1KD tx | KB-V1 MDR tox | MCF10A rereplic | HT1080-NT tox | KB-3-1 tox | SW480 rerep
CC(=O)NC(=S)Nc1cccc(S(=O)(=O)NC2=NCCC2)c1 | 0.7% | i | 11.2% | -3.7% | i | -108.1%
CCOC(=O)c1sc(NC(=O)c2cccc(S(=O)(=O)N3c4ccccc4CC3C)c2)cc1C (stereo not given) | ? | i | 8.2µM* | -27.0% | i | ?
COc1ccc(NC(C)C(=O)N/N=C/c2c(O)ccc3ccccc23)cc1 (stereo not given) | ? | ? | ? | -20.5% | ? | 3.66µM*
Cc1c(O)ccc(/C(Cc2ccc3ccccc3n2)=N\O)c1O | -3.3% | ? | ? | -2.1% | 16.4µM* | 5.1%
CCOc1cc(C#N)c(NC(=O)c2cccc(S(=O)(=O)N3CCOCC3)c2)cc1OCC | · | i | · | · | i | ·
O=C(NCC(=O)N1CCN(S(=O)(=O)c2ccccc2)CC1)c1ccc2ccccc2c1 | -1.2% | 11.6µM* | 7.0% | -4.6% | i | -3.0%
C[C@H](CO)N1C[C@H](C)[C@@H](CN(C)CC2CC2)Oc2c(NC(=O)C3CC3)cccc2C1=O | 1.1% | i | -22.7% | 1.4% | i | ?
Cc1noc(/C=C/N(C)C)c1S(=O)(=O)N1CCc2ccccc21 | ? | i | 18.4µM* | 0.0% | i | 13.9%
COc1ccc(C(=O)c2cc([N+](=O)[O-])ccc2N2CCCC2)cc1 | 3.26µM* | ? | 1.46µM* | 3.26µM* | ? | 18.4µM*
Cc1cc(C)cc(N2CC(c3nnc(NC(=O)c4ccco4)s3)CC2=O)c1 (stereo not given) | · | i | · | · | i | ·
O=C1c2ccccc2NC2(CCCCC2)N1N=C1CCCCC1 | 22.7% | i | 6.7% | 12.0% | i | -2.3%
COc1cccc(-c2nc3c(c(C)nn3-c3ccccc3)c3cc(OC)c(OC)cc23)c1 | · | i | · | · | i | ·
CCOc1ccc2nc(N3CCCC(C(=O)NCCc4ccc(SC)cc4)C3)sc2c1 (stereo not given) | · | i | · | · | i | ·
CC(C)(C)C(=O)/C(=C/c1ccncc1)n1cncn1 | 7.31µM* | ? | ? | 7.31µM* | 6.51µM* | ?

Screening results: PubChem, National Center for Advancing Translational Sciences (NCATS)
